Screening results from PubChem BioAssay.
The entries come from a sample that favours hits as a whole.
BLM inh = blocks DNA unwinding by human BLM helicase. P54132. recombinant BLM DNA unwinding, fluorescence dequenching. Potency, µM (doses to about 56.1 µM), for the others: top-dose activity change, negative = inhibition, hits mostly inhibitors. 350,000 tested, 0.2% active. AID 2528;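 note: plate controls were vehicle for no effect and no enzyme for full effect; nearly all actives have a fitted effect of over 35% in size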
GCN5L2 inh = inhibitors of human GCN5L2 histone acetyltransferase; Q92830; GCN5L2 HAT assay, ThioGlo1 CoA-SH fluorescence; Potency, µM (highest dose often 58.9 µM), inactives show at the highest dose activity change, negative = inhibition, usual class: inhibitors; 390,000 tested, 0.21% active; AID 504327
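Titration-based screen in which CoA formation is detected via maleimide probe ThioGlo1 (50uM) turning fluorescent on thiol reaction; substrates H3(1-25) 75uM and acetyl-CoA 70uM, GCN5L2 20nM, 20 min incubation at room temperature.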
RECQ1 inh-1 = RECQ1 (human) helicase inhibition | P46063 | RECQ1 DNA unwinding, red fluorescence kinetic read | Potency, µM (titrated, usually from 57.3 µM), inactives show at the top dose activity, negative = inhibition, actives largely listed as inhibitors | AID 2549 | 240,000 tested, 0.54% active;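 note: plate controls were vehicle for no effect and no enzyme for full effect; nearly all actives have a fitted effect of over 30% in size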
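RECQ1T1 50 nM; forked duplex (20 bp + 30-nt ss tails) 200 nM, ATP 2 mM final; pH 8.0, 2 mM MgCl2, 2.5 ug/ml poly(dI-dC); 15 min compound preincubation; discontinuous kinetic read over 2 h at RT.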
KDM4E inh = blocks human JMJD2E demethylase activity. 230,000 tested, 1.6% active. JMJD2E catalytic domain, FDH-coupled NADH fluorescence (FDH is formaldehyde dehydrogenase). B2RXH2. AID 2147. Potency, µM (series often up to 57.1 µM), without a hit: at the top dose activity change, negative = inhibition, hits mostly inhibitors; active = well fitted inhibition curve with a large enough effect, not every such curve was filed as active; inconclusive = small, poorly fitted or top-dose-only effect, or another doubt; inactive = no such curve, though single readings can be large or run the other way;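 note: 0% = wells with enzyme and -100% = buffer wells without enzyme; nearly all actives have a fitted effect of over 50% in size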
Target sequence (B2RXH2 1-337 limits assumed): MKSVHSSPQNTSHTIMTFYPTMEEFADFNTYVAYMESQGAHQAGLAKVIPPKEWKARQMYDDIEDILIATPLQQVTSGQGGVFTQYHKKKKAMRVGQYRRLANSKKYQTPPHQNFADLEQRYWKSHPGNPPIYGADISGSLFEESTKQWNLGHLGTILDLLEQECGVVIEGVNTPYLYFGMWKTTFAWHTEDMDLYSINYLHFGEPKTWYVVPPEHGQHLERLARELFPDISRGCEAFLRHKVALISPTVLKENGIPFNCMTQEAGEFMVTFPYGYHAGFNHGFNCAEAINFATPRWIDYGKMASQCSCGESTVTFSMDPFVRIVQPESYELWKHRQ
APE1 inh = APE1 (human) endonuclease inhibition | recombinant APE1, TAMRA/BHQ-2 abasic DNA cleavage fluorescence | Potency, µM (doses to about 65.8 µM), inactives show top-dose activity change, negative = inhibition, usual class: inhibitors | P27695 | 350,000 tested, 0.35% active;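 note: plate controls were vehicle for no effect and reference inhibitor for full effect; nearly all actives have a fitted effect of over 55% in size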
Target sequence (P27695 whole entry, looked up): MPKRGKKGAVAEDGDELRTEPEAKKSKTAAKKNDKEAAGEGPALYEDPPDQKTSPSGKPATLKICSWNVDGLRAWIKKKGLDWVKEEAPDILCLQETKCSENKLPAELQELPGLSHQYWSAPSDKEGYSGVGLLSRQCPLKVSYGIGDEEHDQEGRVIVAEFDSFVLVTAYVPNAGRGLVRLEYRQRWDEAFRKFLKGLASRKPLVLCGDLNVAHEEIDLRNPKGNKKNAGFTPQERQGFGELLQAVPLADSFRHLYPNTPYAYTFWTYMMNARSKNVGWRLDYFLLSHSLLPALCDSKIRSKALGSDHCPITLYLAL
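Activity was derived from the fluorescence gain between first and third kinetic reads (60 s intervals, ex 525/em 598 nm) after 50 nM THF-abasic TAMRA/BHQ-2 duplex was added to 0.75 nM APE1 preincubated 15 min with compound.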
TDP1 block = blocks human tyrosyl-DNA phosphodiesterase 1; recombinant TDP1, AlphaScreen DNA substrate cleavage; Potency, µM (titrated, usually from 130 µM), for inactives: at the highest dose activity change, negative = inhibition, hits mostly inhibitors; Q9NUW8; 350,000 tested, 0.28% active; note: nearly all actives have a fitted effect of over 40% in size
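Compounds were preincubated with Tdp1 (1 nM final) for 15 min at room temperature before substrate (15 nM final) started a 5 min reaction; beads (10 ug/ml final) were then added for 10 min before AlphaScreen detection.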
RECQ1 conf = confirmation of human RECQ1 helicase inhibitors. shares compounds with RECQ1 inh-1. RECQ1 helicase DNA unwinding, fluorescence. Potency, µM (titrated, usually from 229 µM), for the others: at the highest dose activity change, negative = inhibition, hits mostly inhibitors. 610 tested, 28% active. AID 2708; note: nearly all actives have a fitted effect of over 45% in size
RECQ1 ADP FP = counter-screen for RECQ1 inhibitors: ADP displacement; ADP fluorescence polarization displacement counterscreen; 530 tested, 27% active; Potency, µM (series often up to 228 µM), for the others: top-dose activity change, negative = inhibition, actives largely listed as inhibitors; shares compounds with RECQ1 inh-1; note: nearly all actives have a fitted effect of over 45% in size
RECQ1 inh-2 = blocks human RECQ1 DNA unwinding; Potency, µM (series often up to 119 µM), for the others: top-dose activity, negative = inhibition, hits mostly inhibitors; 1,100 tested, 15% active; recombinant RECQ1 DNA unwinding, red fluorescence; shares compounds with RECQ1 inh-1; note: nearly all actives have a fitted effect of over 50% in size
An asterisk follows results filed as active; i = inactive; ? = inconclusive; . = not tested or not shown; ! = not active in a repeat; [ ] = another dose, or the depositor's remark. Unless noted, calls come from the whole dose curve; as a rule, active = well fitted curve in the direction sought with a large enough effect; inconclusive = small, poorly fitted or top-dose-only effect, or another doubt; inactive = no such curve, though single readings can be large; an effect the other way counts as inactive or inconclusive. Unless noted, % is set by controls: 0 for no effect and ±100 for the full control effect; potency is the fitted concentration of half-maximal effect.

SMILES	BLM inh	GCN5L2 inh	RECQ1 inh-1	KDM4E inh	APE1 inh	TDP1 block	RECQ1 inh-2	others
COc1cccc(/C=N/Nc2cc(-n3nc(C)cc3-c3ccccc3)ncn2)c1O	-17%	-4%	3%	1%	7%	-2%	.
COc1ccc2c(c1)NC(c1ccc(OCC(C)C)cc1)=NC(c1ccncc1)=N2	-6%	-30%	.	.	.	12%	.
C=CC[C@@H]1C=C[C@H](O/N=C/c2ccc(C(=O)N3[C@H](c4ccc(C)cc4)[C@@H](C)CC[C@H]3C(=O)OC)cc2)[C@@H](CO)O1	-10%	-13%	?	-13%	2%	4%	-17%
NC(C(=O)O)c1ccc(O)cc1 (stereo unspecified)	3%	1%	.	.	.	2%	.
CC1=C(c2ccc(NN=C(C#N)C#N)cc2)NNC(=O)C1	-18%	-12%	.	.	.	.	.
COc1ccc(NC(=O)CCNS(=O)(=O)c2ccc3c(c2)CCC(=O)N3)cc1	-1%	-1%	-4%	1%	2%	4%	.	RECQ1 conf=14%;RECQ1 ADP FP=?
COC(=O)[C@@H](NC(=O)N1CCc2nc(COc3ccccc3)c3c(c2C1)CO[C@@H](C)C3)C(C)C	-4%[12.4 µM]	.	6%[11.5 µM]	2%[11.4 µM]	-2%[12.4 µM]	4%[21 µM]	.
CCOC(=O)c1cc2c(ccn2C)n1Cc1ccccc1C	-9%	4%	28µM*	?	-7%	5%	?
CCCNC(=O)c1ccc(-c2nc(CS(=O)(=O)c3ccc(C)cc3)c(C)o2)cc1	-7%	1%	.	.	.	0%	.
O=C(Nc1cc2c(oc1=O)CCCC2=O)c1ccc(Cl)cc1	?	-3%	14µM*	-10%	?	13µM*	.	RECQ1 conf=14µM*;RECQ1 ADP FP=?
Cc1cccc(OCCCCn2nnc3sc4c(c3c2=O)CCC(C)C4)c1 (stereo unspecified)	-13%	?	.	.	.	.	.
COc1ccc(C(C)=O)c(O)c1	-10%	-9%	7%	2%	3%	-7%	.
CN(C)c1ccc(C2C3=C(CCCC3=O)OC3=C2C(=O)CCC3)cc1	-14%	3%	?	-15%	7%	7%	1%
CCOC(=O)c1ccc2c(c1)nc(SCC(=O)c1cc3ccccc3o1)n2CC	-9%	-14%	?	-8%	-6%	5%	?
COc1ccc(C2=Nn3c(nnc3-c3ccccc3OC)SC2)cc1O[C@H]1CCOC1	.	.	.	.	2%	.	.
O=C(CSc1cccc2cccnc12)N/N=C/c1cccc(O)c1	-6%	-3%	-6%	?	1%	2%	.
CSc1ccccc1NC(=O)c1noc2c1CCC2	-4%	?	?	-6%	35µM*	16µM*	?
Cc1cc2c(s1)c1cnn(Cc3ccc(C(C)C)cc3)c(=O)c1n2C	.	.	.	.	.	-3%	.
O=C(O)CC(NC(=O)COc1ccc(Cl)cc1Cl)C(=O)O (stereo unspecified)	1%	-5%	15%	1%	2%	-4%	.	RECQ1 conf=15%;RECQ1 ADP FP=5%
CC(=O)Nc1ccc(OCc2cccc(-c3nc4ccccc4c(=O)n3Cc3ccco3)c2)cc1	.	.	.	.	.	0%	.
COc1ccc(N2CCN(CCCNC(=O)c3cnn(-c4ccc(F)cc4)c3-n3cccc3)CC2)cc1	-4%	8%	.	.	.	3%	.
Cc1ccc(C)c(SC2=NS(=O)(=O)c3ccccc32)c1	.	.	.	.	.	1%	.
CC(=O)Nc1ccc(-n2nnnc2SCC(=O)Nc2cccc(NC(=O)c3ccco3)c2)cc1	-23%	3%	?	?	?	.	?
CS(=O)(=O)N1Cc2ccccc2CC1C(=O)OCC(=O)NCCc1ccc(S(N)(=O)=O)cc1 (stereo unspecified)	.	-2%	.	.	24%	1%	.
CCCCC1=CC2=CC(=O)C(C)(OC(=O)CC)C(=O)C2=CN1Cc1ccco1 (stereo unspecified)	-6%[12.4 µM]	-22%	?	22µM*!	?	8%[12.3 µM]	-11%
SMILES	BLM inh	GCN5L2 inh	RECQ1 inh-1	KDM4E inh	APE1 inh	TDP1 block	RECQ1 inh-2	others
CC(C)(C)n1ncc2c(=O)n(Cc3cccc(Oc4ccccc4)c3)cnc21	.	.	.	.	-3%	.	.
Cc1ccc(S(=O)(=O)N2CCCC(C(=O)NCc3ccc4c(c3)OCO4)C2)cc1 (stereo unspecified)	-4%	-1%	.	.	27%	.	.
Cc1noc(C)c1-c1ccc2ncnc(NCc3ccc(C(F)(F)F)cc3)c2c1	-4%	.	i	.	-5%	6%	.
COc1ccc(NC(=O)c2csc(Cc3ccc(Cl)cc3)n2)cc1	-10%	-3%	?	?	6%	-13%	-48%
COc1ccccc1/C=C/C=c1\sc2nc(=O)c(Cc3ccccc3)nn2c1=O	?	-11%	?	?	?	.	?
CSCC[C@H](N)C(=O)N[C@@H](CO)C(=O)N[C@@H](CCCN=C(N)N)C(=O)N1CCC[C@H]1C(=O)N[C@@H](C)C(=O)N[C@@H](CS)C(=O)N1CCC[C@H]1C(=O)N[C@@H](CC(N)=O)C(=O)N[C@@H](CC(=O)O)C(=O)N[C@@H](CCCCN)C(=O)N[C@@H](Cc1ccc(O)cc1)C(=O)N[C@@H](CCC(=O)O)C(=O)O	-2%	-12%	-3%	.	-5%	10%	.
COc1ccc(CNC(=O)CN2C(=O)C3CCCN3c3ncc(Cl)cc32)cc1 (stereo unspecified)	-3%	-5%	i	?	-2%	2%	.
CC(=O)Oc1ccc2c(c1)CC[C@@H]1[C@@H]2CC[C@]2(C)[C@@H](O)CC[C@@H]12	.	.	.	.	13%	.	.
COc1cccc(CC(=O)N2CCc3nc(-c4ccccc4)c4c(c3C2)CO[C@@H](C)C4)c1	-2%[12.4 µM]	.	2%[11.5 µM]	1%[11.4 µM]	7%[12.4 µM]	4%[21 µM]	.
O=C(O)c1ccc(NS(=O)(=O)c2ccc3c(c2)C2C=CCC2C(c2ccccc2F)N3)cc1 (stereo unspecified)	7%	?	?	-23%	?	.	-14%
